Compounds without any hit were thinned out: in the full panel of roughly 83,000, 20% have a hit.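 Each cell line was grown in a 96-well plate and treated with one concentration of compound for 48 hours. Values below 10 were considered active.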 Active and inactive are the calls of the source.

For one assay, the system named is HT29 colon. Briefly: NCI-60 one-dose screen, 48 h (100 = growth as untreated, 0 = no growth, -100 = all killed). The settings on record: 10 µM unless noted.
With `CSc1nc(NCCN2CCOCC2)c(C#N)c(-c2cccc([N+](=O)[O-])c2)n1`, the growth is 106% (inactive). For `N#Cc1c(-c2ccc(Cl)cc2)nc(N=Nc2c(O)[nH]c3ccc(Cl)cc23)nc1N1CCOCC1`, the growth was 107% (inactive). Regarding `Cc1ccc(NS(=O)(=O)c2ccc(-c3cnc(C4CC4)o3)cc2)cc1C`, the growth is -10.4% (active). As for `Oc1ccccc1-c1nnc(CNc2ccc(Cl)cc2)o1`, the growth was 39.7% (inactive).

For the next assay, the system named is SNB-75 CNS. The description is as above. Conditions: 10 µM unless noted.
As to `N#C/C(=C\c1ccc(-c2ccc(Cl)c(Cl)c2)o1)c1nc(-c2ccco2)cs1`, the growth was 70.7% (inactive). In the case of `CC(C)C1=C[C@@]23CC[C@@H]4[C@](C)(CCC[C@@]4(C)C(=O)N4CCCNCC4)[C@H]2C[C@@H]1[C@H]1C(=O)CCC(=O)[C@H]13`, the growth was 63.5% (inactive).

`COc1ccc(CCNc2nc(SC)nc(-c3cccc([N+](=O)[O-])c3)c2C#N)cc1OC`: the growth is 61.8% (inactive). In the case of `Cc1cc(NS(=O)(=O)c2ccc(-c3cnc(C4CC4)o3)cc2)ccc1Cl`, the growth is -0.004% (active). Same read-out and setting: then `COc1ccc(-c2cc(C(=O)N=Nc3c(O)[nH]c4ccc(Br)cc34)no2)cc1`, with 66.1% (inactive); and `CCCOc1cc2ccccc2cc1C(=O)Nc1nc(NC)c2c(ccc3nccc32)[nH]1`, with -87.1% (active).

Regarding `CCCCN(CCCC)CCCn1c(-c2ccccc2)ccc1-c1ccccc1`, the growth was 83.4% (inactive).

In the case of `Cc1nc2ccccc2n1C(=O)C[C@@H]1NC(=S)NC1=O`, the growth was 74.1% (inactive). For `N#CCCN=Nc1c(O)[nH]c2ccc([N+](=O)[O-])cc12`, the growth was 70.5% (inactive). On to `Cc1cc(N2CCOCC2)nc(NCc2cc(Nc3ccnc4cc(Cl)ccc34)ccc2F)n1`, for which the growth was -20.3% (active). Turning to `Nc1n[nH]c2ccc([C@@H]3Nc4cc5c(cc4[C@H]4C6CCC(C6)[C@@H]34)C(=O)NC5)cc12` (some centres not stated), the growth is 2.29% (active). Take `c1ccc(-c2c(-c3ccccc3)[n+](Cc3ccc4ccccc4c3)c(-c3ccc(-c4nc5ccccc5s4)cc3)n2Cc2ccc3ccccc3c2)cc1`: the growth is -78.8% (active). In the case of `C=CC(=O)Nc1cccc(-c2nc(SC)nc(NCc3ccccc3)c2C#N)c1`, the growth is 19.6% (inactive). As for `CCCOc1ccc2nc(NC(=O)OC)[nH]c2c1`, the growth is 46.1% (inactive).

With `COc1cccc(/C=C2\Oc3cc(OCCN4CCCC4)ccc3C2=O)c1`, the growth was 87.3% (inactive).

`COc1ccc(/C=C2\Oc3cc(OCCCCN4CCCC4)ccc3C2=O)cc1`: the growth was 98.1% (inactive). The same measure, in the same setting: then `COc1cccc(-c2nn(C(C)(C)C)cc2-c2ccnc(NCCCNS(=O)(=O)c3cccc4ccccc34)c2)c1`, with 71.2% (inactive). The same measure, in the same setting: then `COc1cccc(-c2nc3sccn3c2-c2ccnc(NCCCNS(=O)(=O)c3c(Cl)cccc3Cl)c2)c1`, with 73% (inactive); and `O=C1c2cc3c(cc2-c2c1c1cc(F)c(F)cc1c(=O)n2CCCn1ccnc1)OCO3`, with 24.4% (inactive). For the molecule `O=C(/C=C/c1cccc(Cl)c1)c1ccc(O)c(CN2CCN(c3cc4c(cc3F)c(=O)c(C(=O)O)cn4C3CC3)CC2)c1`, the growth is 28.7% (inactive). On the same count and under the same terms, then `CCCn1c(=O)[nH]c(N)c([C@H]2c3ccccc3Oc3[nH]c(=O)n(CCC)c(=O)c32)c1=O`, with 82.9% (inactive). For `N#CCCN=Nc1c(O)[nH]c2ccc(F)cc12`, the growth was 62.7% (inactive).

As for `COc1ccc(-c2n[nH]nc2-c2csc3ccccc23)cc1OC`, the growth was 1.72% (active).

As to `COc1cc(/C=C/c2cc(O)c3cc(C(C)=O)c(=O)oc3c2)cc2c1O[C@]1(C)CC[C@@H](O)C(C)(C)[C@H]1C2`, the growth was -8.02% (active).

For the molecule `O=C(N=Nc1c(O)[nH]c2ccc(Br)cc12)c1cc(-c2ccccc2)on1`, the growth is 58.4% (inactive).

Take `CSc1nc(NCc2ccccc2)c(C#N)c(-c2cccc([N+](=O)[O-])c2)n1`: the growth was 68.2% (inactive).

Consider `O=S(=O)(Nc1ccc(Cl)c(F)c1)c1ccc(-c2cnc(C3CC3)o2)cc1`, for which the growth was -7.32% (active). On the same count and under the same terms, the figure for `CC1(C)CC[C@]2(C(=O)Nc3ccccn3)CC[C@]3(C)C(=CC[C@@H]4[C@@]5(C)C/C(=C/c6cccnc6)C(=O)C(C)(C)[C@@H]5CC[C@]43C)[C@H]2C1` is 45.2% (inactive); for `O=S(=O)(Nc1ccc(Br)c(Cl)c1)c1ccc(-c2cnc(C3CC3)o2)cc1` it is -5.71% (active); for `C=C(C)[C@@H]1CC[C@]2(C(N)=O)CC[C@]3(C)[C@H](CC[C@@H]4[C@@]5(C)C/C(=C/c6ccco6)C(=O)C(C)(C)[C@@H]5CC[C@]43C)[C@@H]12` it is 89.5% (inactive). Regarding `Cc1nc2c3c(-c4ccccc4)c(-c4ccccc4)oc3ncn2n1`, the growth was 69.9% (inactive). The same measure, in the same setting: then `COc1cccc(-c2nn(C(C)(C)C)cc2-c2ccnc(NCCCNS(=O)(=O)c3ccc(C)cc3)c2)c1`, with 69.8% (inactive); and `COc1ccc(-c2nc3ccc(-c4nc5ccc(N6CCN(c7ccc(F)cc7)CC6)cc5[nH]4)cc3[nH]2)cc1OC`, with 64.3% (inactive); and `O=C1NC(=S)NC(=O)C1CC(=O)n1c(-c2ccccc2)nc2ccccc21`, with 66.5% (inactive). Consider `CSc1nc(NCCN2CCOCC2)c(C#N)c(-c2cccc([N+](=O)[O-])c2)n1`, for which the growth was 62.8% (inactive).

With `N#Cc1c(-c2ccc(Cl)cc2)nc(N=Nc2c(O)[nH]c3ccc(Cl)cc23)nc1N1CCOCC1`, the growth was 68.7% (inactive).

For `Cc1ccc(NS(=O)(=O)c2ccc(-c3cnc(C4CC4)o3)cc2)cc1C`, the growth is -7.43% (active). `Oc1ccccc1-c1nnc(CNc2ccc(Cl)cc2)o1`: the growth was 50.3% (inactive).

For the origin of these results see PubChem BioAssay (NCI).
